In PubChem BioAssay (EPA / NIEHS):
Results filed as inconclusive are left out. Active and inactive are the calls of the source. The calls were made as follows: active = hit-call score of the fitted dose curve at least 0.9, where 1 is the maximum; inconclusive = response in the unintended direction; inactive = score below 0.9.

biological target: rat Adrenergic, Alpha 1A Receptor (Adra1A), Adra1a (gene 29412) (UniProt P43140); experiment: NVS_GPCR_rAdra1A: NovaScreen (NVS) G Protein-Coupled Receptor Assay for rat Adrenergic, Alpha 1A Receptor (Adra1A) (AID 2283296)
Method: NVS_GPCR_rAdra1A is a biochemical, single-readout assay that uses extracted gene-proteins from Rat cortical membranes (pretreated with chlorethyl clonidine-CEC) in a tissue-based cell-free assay. Measurements were taken 1 hour after chemical dosing in a 48-well plate.NVS_GPCR_rAdra1A is one of one assay component(s) measured or calculated from the NVS_GPCR_rAdra1A assay. It is designed to make measurements of radioligand binding, a form of binding reporter, as detected with scintillation counting signals by Filter-based radiodetection technology.Data from the assay component NVS_GPCR_rAdra1A was analyzed into 1 assay endpoint. This assay endpoint, NVS_GPCR_rAdra1A, was analyzed in the positive analysis fitting direction relative to DMSO as the negative control and baseline of activity. Using a type of binding reporter, loss-of-signal activity can be used to understand changes in the binding as they relate to the gene Adra1a. Furthermore, this assay endpoint can be referred to as a primary readout, because the performed assay has only produced 1 assay endpoint. To generalize the intended target to other relatable targets, this assay endpoint is annotated to the gpcr intended target family, where the subfamily is rhodopsin-like receptor.
Binding assays used specific radioligands (tritiated, iodinated) with non-radioactive competitive displacement ligands in agonist or antagonist protocols (as indicated) and various reference compounds and inhibitors to titrate specific binding to receptors and transporters. Most enzyme assays (CYPs, kinases, phosphatases, proteases, HDACs) used recombinant protein and specific substrates (fluorescence mostly, some colorimetric and radioactive) and inhibitors, followed by a biochemical separation of substrate and product. All assays for the biochemical HTS were initially run in duplicate at a single concentration (10 uM for CYP450 assays and 25 uM for all others). […] Each assay was run with positive and negative controls, and concurrent controls on every plate. The follow-up (secondary) screen tested active chemical-pairs in concentration series, as well as a few additional assays not tested in the primary screen, some selected negative inactives, and several cases re-run in the concentration series for confirmatory purposes.

Chain of rat Adrenergic, Alpha 1A Receptor (Adra1A), Adra1a (gene 29412) (P43140 whole entry, looked up): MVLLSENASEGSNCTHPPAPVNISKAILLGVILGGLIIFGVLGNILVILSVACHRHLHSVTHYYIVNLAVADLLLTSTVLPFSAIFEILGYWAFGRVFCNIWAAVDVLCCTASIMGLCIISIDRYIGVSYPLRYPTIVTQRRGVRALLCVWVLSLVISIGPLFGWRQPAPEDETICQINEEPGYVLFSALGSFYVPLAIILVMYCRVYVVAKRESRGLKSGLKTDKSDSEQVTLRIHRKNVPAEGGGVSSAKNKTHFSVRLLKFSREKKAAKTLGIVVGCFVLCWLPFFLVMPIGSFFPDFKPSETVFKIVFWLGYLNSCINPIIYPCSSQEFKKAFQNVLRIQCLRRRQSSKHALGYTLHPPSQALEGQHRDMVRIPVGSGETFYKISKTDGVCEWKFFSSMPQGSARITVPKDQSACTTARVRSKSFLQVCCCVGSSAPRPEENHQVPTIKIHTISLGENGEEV

Row | SMILES | outcome | AC50
1 | Cc1ccc(C(C)(C)C)c(O)c1 | inactive | 
2 | CN(C)C(=O)NC1(c2ccccc2)CCN(CCC[C@]2(c3ccc(Cl)c(Cl)c3)CCCN(C(=O)c3ccccc3)C2)CC1 | inactive | 
3 | COc1ccc(OC(F)(F)F)cc1CN[C@H]1CCCN[C@H]1c1ccccc1 |  | 25 µM (active)
4 | CN(C)C(=O)NC1(c2ccccc2)CCN(CC[C@@]2(c3ccc(F)c(F)c3)CN(C(=O)c3ccccc3)CCO2)CC1 |  | 8.08 µM (active)
5 | NC(=Nc1ccccc1)Nc1ccccc1 |  | 8.43 µM (active)
6 | CSc1ccc(Oc2ccc(S(N)(=O)=O)cc2CN(C)C)cc1C |  | 6.58 µM (active)
7 | Cc1cc(SC2=C(O)C[C@@](CCc3ccc(N)cc3)(C(C)C)OC2=O)c(C(C)(C)C)cc1CO | inactive | 
8 | CCN(CC)CCOc1ccc(C(=C(Cl)c2ccccc2)c2ccccc2)cc1 |  | 21 µM (active)
9 | CCc1nc(N)nc(N)c1-c1ccc(Cl)cc1 |  | 2.37 µM (active)
10 | O=C(N[C@@H](c1ccccc1)[C@@H]1CCCCN1)c1cccc(C(F)(F)F)c1Cl |  | 16.7 µM (active)
